Potency and activity change, negative = inhibition data for 39 molecules are collected here from PubChem BioAssay (NCATS).

Inconclusive results are not listed. Activity calls are given as the source filed them. Rule as the data show it, unless noted: active = potency below about 10 µM; inactive = the rest. Where only a bound is given, the exact number is not on record here.

Chain of Lysosomal acid glucosylceramidase (Homo sapiens) (P04062 whole entry, looked up): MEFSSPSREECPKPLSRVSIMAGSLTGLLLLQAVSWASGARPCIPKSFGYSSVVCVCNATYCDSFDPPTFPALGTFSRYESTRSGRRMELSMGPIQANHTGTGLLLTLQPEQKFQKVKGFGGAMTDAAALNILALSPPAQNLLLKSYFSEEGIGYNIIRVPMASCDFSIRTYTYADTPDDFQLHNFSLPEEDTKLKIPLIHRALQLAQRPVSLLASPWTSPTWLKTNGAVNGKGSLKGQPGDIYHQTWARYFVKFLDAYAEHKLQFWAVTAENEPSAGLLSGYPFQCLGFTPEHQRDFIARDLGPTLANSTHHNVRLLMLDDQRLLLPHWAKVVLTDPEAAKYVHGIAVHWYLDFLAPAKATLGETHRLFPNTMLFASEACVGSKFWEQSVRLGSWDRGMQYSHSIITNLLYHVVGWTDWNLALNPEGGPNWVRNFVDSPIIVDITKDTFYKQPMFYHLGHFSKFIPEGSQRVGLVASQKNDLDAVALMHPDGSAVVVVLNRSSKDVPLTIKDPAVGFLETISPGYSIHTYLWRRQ

For the first test, the target named is Lysosomal acid glucosylceramidase (Homo sapiens) (UniProt P04062). As to the kind of experiment: Glucocerebrosidase-p2 (AID 348). Also: potency is read from the fitted curve at half-maximal effect. Particulars: purified GBA, blue fluorogenic substrate, 40 min. The essentials:
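Normal human glucocerebrosidase (0.2 nM) with blue fluorogenic substrate (80 uM final) in citrate/phosphate pH 5.9 with 10mM sodium taurocholate, 0.01% tween-20; 40 min RT, NaOH/glycine stop; fluorescence Ex 365/Em 440; AC50 from a titration from 0.6 nM upwards.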
Regarding `O=C(O)c1cccc(C(=O)O)c1S(=O)Cc1ccccc1` (stereo not drawn), the Potency is > 11.4 µM (inactive).

For `CC(C)NCC[C@@H](O)c1cc2ccccc2o1`, the Potency is > 11.4 µM (inactive).

As for `CCn1c2ccccc2c2nnc(NCCCO)nc21`, the Potency is > 11.4 µM (inactive).

On to `Nc1cccc2cc(S(=O)(=O)Nc3ccc(C(=O)O)cc3)ccc12`, for which the Potency was > 11.4 µM (inactive).

For the molecule `O=C(O)CSc1ncccc1[N+](=O)[O-]`, the Potency was > 11.4 µM (inactive).

For `O=C(O)/C=C(/C(=O)O)[C@]12CCN3CC4=CCO[C@@H]5CC(=O)N[C@@H]1[C@H]5[C@H]4C[C@H]32`, the Potency was > 11.4 µM (inactive).

Regarding `CCSC[C@@H](N)C(=O)O`, the Potency was > 11.4 µM (inactive).

Regarding `N#CC1(Nc2ccc(-c3ccc(NC4(C#N)CCCC4)cc3)cc2)CCCC1`, the Potency is > 11.4 µM (inactive).

Regarding `C/C(=N/O)[C@@H]1C[C@H](CC(=O)O)C1(C)C`, the Potency is > 11.4 µM (inactive).

With `ClC(Cl)(Cl)C(N1CCN(c2ccccc2)CC1)N1CCN(c2ccccc2)CC1`, the Potency was > 11.4 µM (inactive).

As to `O=C(O)CC[C@]1(C(=O)O)CCC(=O)c2ccccc21`, the Potency was > 11.4 µM (inactive).

For the molecule `[N-]=[N+]=NC[C@@H]1O[C@@H](n2cnc3c(N)ncnc32)[C@@H]2O[C@@H]21`, the Potency is > 11.4 µM (inactive).

As to `O=C(O)COc1c(Cl)cc(Cl)c2cccnc12`, the Potency is > 11.4 µM (inactive).

For `CN(C)c1ccc(C2N([C@H](C#N)c3ccc(N(C)C)cc3)CCCN2[C@@H](C#N)c2ccc(N(C)C)cc2)cc1` (stereo partly drawn), the Potency is > 11.4 µM (inactive).

Take `C#CCOCCCC(=O)O`: the Potency is > 11.4 µM (inactive).

Turning to `CCC(C)(C)c1ccc(Oc2cccc(C(=O)O)c2)cc1`, the Potency is > 11.4 µM (inactive).

Turning to `Cc1cc([N+](=O)[O-])c(C)c(Br)c1C`, the Potency was > 11.4 µM (inactive).

For `CC1=C[N+](=O)c2ccccc2[N+]1=O`, the Potency is > 11.4 µM (inactive).

As to `Nc1ncnc2nc(N3CCN(CCO)CC3)[nH]c12`, the Potency was > 11.4 µM (inactive).

As for `C[C@H]1CN(CCO)CCN1c1ccccc1`, the Potency is > 11.4 µM (inactive).

For `C(=Nc1cnc2ccccc2c1)c1ccc2ccccc2n1`, the Potency was > 11.4 µM (inactive).

`Nc1ncnc2nn([C@H]3O[C@@H](CO)[C@@H](O)[C@H]3O)nc12`: the Potency was > 11.4 µM (inactive).

As for `CCOC(=O)[C@@H](O)Cc1cnc2ccccc2n1`, the Potency was > 11.4 µM (inactive).

Turning to `COc1ccc2c3c([nH]c2c1)[C@H]1C[C@@H]2[C@@H](C[C@@H](O)[C@H](OC)[C@H]2C(=O)O)CN1CC3`, the Potency is > 11.4 µM (inactive).

On to `N[C@@H](CSCc1ccc(I)cc1)C(=O)O`, for which the Potency was > 11.4 µM (inactive).

For `Cc1ncc(CN=Cc2ccc(Cl)cc2)c(N)n1`, the Potency is > 11.4 µM (inactive).

Consider `Nc1nc(-c2ccc3ccccc3c2)cc(-c2cc(-c3ccc4ccccc4c3)nc(N)n2)n1`, for which the Potency is > 11.4 µM (inactive).

Turning to `Nc1ncnc2c1nc(-c1ccccc1)n2[C@H]1O[C@@H](CO)[C@@H](O)[C@H]1O`, the Potency is > 11.4 µM (inactive).

Consider `OC[C@@H](O)CNc1ncnc2ccccc12`, for which the Potency was > 11.4 µM (inactive).

`O=C(NCc1cccnc1)[C@@H]1[C@@H](C(=O)O)[C@H]2CC[C@@H]1O2`: the Potency was > 11.4 µM (inactive).

As for `Nc1nc(-c2ccccc2)c(-c2ccccc2)c(-c2nc(N)nc(-c3ccccc3)c2-c2ccccc2)n1`, the Potency was > 11.4 µM (inactive).

For `C[C@@]1(CCOCc2ccccc2)NC(=O)NC1=O`, the Potency was > 11.4 µM (inactive).

`O=C(O)[C@H]1CC=CC[C@@H]1C(=O)Nc1cccc(O)c1`: the Potency was > 11.4 µM (inactive).

Regarding `Oc1ccc2ccccc2c1C=NCc1c(O)ccc2ccccc12`, the Potency is > 11.4 µM (inactive).

On to `O=C(O)CSc1cc(-c2ccccc2)nc2ccccc12`, for which the Potency is > 11.4 µM (inactive).

Turning to `C[C@@H](CSC(=N)N)C(N)=O`, the Potency is > 11.4 µM (inactive).

On to `COc1ccc2[nH]c3cc4c(=O)c5cc(OC)ccc5[nH]c4cc3c(=O)c2c1`, for which the Potency was > 11.4 µM (inactive).

As to `S=C(S)NCCN1CCNCC1`, the Potency is > 11.4 µM (inactive).

`Cc1cc(C)c2nc3c(c([C@H](O)[C@@H]4CCCCN4)c2c1)CC/C3=C/c1ccc(Cl)cc1`: the Potency was > 11.4 µM (inactive).

System in the next test: not listed separately
As to the kind of experiment: AP1 Signaling Pathway (AID 357; active = well fitted curve in either direction with a large enough effect, not every such curve was filed as active; also: % is scaled to controls: 0 for no effect and ±100 for the full control effect). Particulars: ME-180 (cervical carcinoma) AP-1-bla reporter, EGF-induced, beta-lactamase ratio, 5 h; at 7.69 µM (top of the series) unless noted. The essentials:
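ME-180 cells with beta-lactamase reporter under AP-1 response element, stimulated with EC50 EGF; compounds tested in titration series, 5 h at 37 °C. CCF4 substrate added 2.5 h at room temperature; 460/530 nm emission ratio gave %activity and AC50.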
In the case of `O=C(O)c1cccc(C(=O)O)c1S(=O)Cc1ccccc1` (stereo not drawn), the activity change, negative = inhibition is 5.26% (inactive).

On to `CC(C)NCC[C@@H](O)c1cc2ccccc2o1`, for which the activity change, negative = inhibition is -15% (inactive).

Turning to `CCn1c2ccccc2c2nnc(NCCCO)nc21`, the activity change, negative = inhibition is 7.47% (inactive).

Take `Nc1cccc2cc(S(=O)(=O)Nc3ccc(C(=O)O)cc3)ccc12`: the activity change, negative = inhibition is -0.623% (inactive).

In the case of `O=C(O)CSc1ncccc1[N+](=O)[O-]`, the activity change, negative = inhibition is 6.57% (inactive).

Take `O=C(O)/C=C(/C(=O)O)[C@]12CCN3CC4=CCO[C@@H]5CC(=O)N[C@@H]1[C@H]5[C@H]4C[C@H]32`: the activity change, negative = inhibition was 9.14% (inactive).

`CCSC[C@@H](N)C(=O)O`: the activity change, negative = inhibition is 5.2% (inactive).

Regarding `N#CC1(Nc2ccc(-c3ccc(NC4(C#N)CCCC4)cc3)cc2)CCCC1`, the activity change, negative = inhibition is -7.74% (inactive).

As to `C/C(=N/O)[C@@H]1C[C@H](CC(=O)O)C1(C)C`, the activity change, negative = inhibition is 10.6% (inactive).

Consider `ClC(Cl)(Cl)C(N1CCN(c2ccccc2)CC1)N1CCN(c2ccccc2)CC1`, for which the activity change, negative = inhibition was -0.388% (inactive).

With `O=C(O)CC[C@]1(C(=O)O)CCC(=O)c2ccccc21`, the activity change, negative = inhibition was 11.8% (inactive).

In the case of `[N-]=[N+]=NC[C@@H]1O[C@@H](n2cnc3c(N)ncnc32)[C@@H]2O[C@@H]21`, the activity change, negative = inhibition is 8.89% (inactive).

With `O=C(O)COc1c(Cl)cc(Cl)c2cccnc12`, the activity change, negative = inhibition is 6.1% (inactive).

As to `CN(C)c1ccc(C2N([C@H](C#N)c3ccc(N(C)C)cc3)CCCN2[C@@H](C#N)c2ccc(N(C)C)cc2)cc1` (stereo partly drawn), the activity change, negative = inhibition was 0.74% (inactive).

As to `C#CCOCCCC(=O)O`, the activity change, negative = inhibition is -3.26% (inactive).

In the case of `CCC(C)(C)c1ccc(Oc2cccc(C(=O)O)c2)cc1`, the activity change, negative = inhibition was -11.1% (inactive).

`Cc1cc([N+](=O)[O-])c(C)c(Br)c1C`: the activity change, negative = inhibition was 3.15% (inactive).

`CC1=C[N+](=O)c2ccccc2[N+]1=O`: the activity change, negative = inhibition is 5.1% (inactive).

Regarding `Nc1ncnc2nc(N3CCN(CCO)CC3)[nH]c12`, the activity change, negative = inhibition is 2.43% (inactive).

On to `C[C@H]1CN(CCO)CCN1c1ccccc1`, for which the activity change, negative = inhibition was 11.5% (inactive).

As for `C(=Nc1cnc2ccccc2c1)c1ccc2ccccc2n1`, the activity change, negative = inhibition is -2.4% (inactive).

For `Nc1ncnc2nn([C@H]3O[C@@H](CO)[C@@H](O)[C@H]3O)nc12`, the activity change, negative = inhibition is -9.36% (inactive).

For `CCOC(=O)[C@@H](O)Cc1cnc2ccccc2n1`, the activity change, negative = inhibition was 5.54% (inactive).

On to `COc1ccc2c3c([nH]c2c1)[C@H]1C[C@@H]2[C@@H](C[C@@H](O)[C@H](OC)[C@H]2C(=O)O)CN1CC3`, for which the activity change, negative = inhibition is -5.49% (inactive).

Take `N[C@@H](CSCc1ccc(I)cc1)C(=O)O`: the activity change, negative = inhibition was -1.51% (inactive).

Turning to `Cc1ncc(CN=Cc2ccc(Cl)cc2)c(N)n1`, the activity change, negative = inhibition is -0.312% (inactive).

On to `Nc1nc(-c2ccc3ccccc3c2)cc(-c2cc(-c3ccc4ccccc4c3)nc(N)n2)n1`, for which the activity change, negative = inhibition was -3.27% (inactive).

Consider `Nc1ncnc2c1nc(-c1ccccc1)n2[C@H]1O[C@@H](CO)[C@@H](O)[C@H]1O`, for which the activity change, negative = inhibition was -9.23% (inactive).

On to `OC[C@@H](O)CNc1ncnc2ccccc12`, for which the activity change, negative = inhibition was -1.31% (inactive).

Take `O=C(NCc1cccnc1)[C@@H]1[C@@H](C(=O)O)[C@H]2CC[C@@H]1O2`: the activity change, negative = inhibition was 1.51% (inactive).

Turning to `Nc1nc(-c2ccccc2)c(-c2ccccc2)c(-c2nc(N)nc(-c3ccccc3)c2-c2ccccc2)n1`, the activity change, negative = inhibition is -1.08% (inactive).

Turning to `C[C@@]1(CCOCc2ccccc2)NC(=O)NC1=O`, the activity change, negative = inhibition is 7.73% (inactive).

On to `O=C(O)[C@H]1CC=CC[C@@H]1C(=O)Nc1cccc(O)c1`, for which the activity change, negative = inhibition is -4.95% (inactive).

Take `Oc1ccc2ccccc2c1C=NCc1c(O)ccc2ccccc12`: the activity change, negative = inhibition was -5.07% (inactive).

`O=C(O)CSc1cc(-c2ccccc2)nc2ccccc12`: the activity change, negative = inhibition was 4.39% (inactive).

Take `C[C@@H](CSC(=N)N)C(N)=O`: the activity change, negative = inhibition is -3.05% (inactive).

In the case of `COc1ccc2[nH]c3cc4c(=O)c5cc(OC)ccc5[nH]c4cc3c(=O)c2c1`, the activity change, negative = inhibition was -2.15% (inactive).

In the case of `S=C(S)NCCN1CCNCC1`, the activity change, negative = inhibition is -1.68% (inactive).

As to `Cc1cc(C)c2nc3c(c([C@H](O)[C@@H]4CCCCN4)c2c1)CC/C3=C/c1ccc(Cl)cc1`, the activity change, negative = inhibition was 4.75% (inactive).
